ROC1-CUL1 inh – inhibitors of human ROC1-CUL1 ubiquitin ligase activity; E3 ubiquitin-protein ligase RBX1 (Homo sapiens) + Cullin-1 (Homo sapiens), P62877+Q13616; in vitro K48 di-Ub FRET, acceptor:donor ratio, 45 min; inhibition, % at 10 µM; 0.6% of 140,000 active; in the data active = inhibition above about 25%
* = called active by the depositor. Many of the other results were omitted from the sample, so hits are more common in it than they were.

SMILES	ROC1-CUL1 inh
CCc1ccccc1N=C1C(=O)N(Cc2ccccc2)C(=O)C1Cl (configuration not stated)	2.3
O=C(O)c1ccc(C2Nc3cccc4cccc(c34)N2)cc1	92.7*
CCOC(=O)c1c(C)[nH]c(C)c1S(=O)(=O)N1CCCC(C(=O)NCc2ccc(C)cc2)C1 (configuration not stated)	-3.3
Nc1ccccc1C#Cc1ccccc1	-0.2
CN(C(=O)c1ccsc1)C(Cc1ccccc1F)C1CCN(C(=O)c2ccc3[nH]ccc3c2)CC1 (configuration not stated)	-1.1
Cc1ccccc1N=Cc1cc2c(cc1[N+](=O)[O-])OCO2	-0.8
c1ccc(-c2nnc3sc(-c4ccc5c(c4)OCO5)nn23)cc1	-3.1
CC1CCCCN1S(=O)(=O)c1ccc(NC(=O)C(C)(C)C)cc1 (configuration not stated)	-7.3
O=C(O)c1ccc(-c2ccc(-c3nc4sc5c(c4c(=O)[nH]3)CCCCC5)o2)cc1	4.7
O=c1oc2c(CN3CCOCC3)c(O)ccc2cc1-c1ccc(Cl)cc1	-0.6
O=C(CN1C(=O)S/C(=C\c2ccc(Cl)cc2)C1=O)Nc1ccc(C(=O)O)cc1	5.5
O=C(Nc1ccc2nc(SCC(=O)N3CCOCC3)sc2c1)c1cccc(Br)c1	26.9*
COc1cc(NS(=O)(=O)c2ccc(NC(=O)c3ccc(COc4ccc5c(c4)CCC5)o3)cc2)ncn1	-1.1
CCOc1ccc(N2C(=O)/C(=C/c3cc(C)n(C4CCCC4)c3C)C(=O)NC2=S)cc1	-3.8
COCCNC(=O)Cn1c(=O)n(CCCCCC(=O)NCc2ccc3c(c2)OCO3)c(=O)c2sccc21	4.3
O=C1NC(=S)N(c2ccccc2)C(=O)/C1=C/c1cc([N+](=O)[O-])c(O)cc1O	94.5*
CCOc1ccc(-c2nc(SCC(=O)c3ccccc3)n[nH]2)cc1	-2.5
Cc1ccc(C(=O)O)cc1-c1ccc(/C=C2\SC(=O)N(Cc3ccccc3F)C2=O)o1	50.2*
Cc1cn2c3c(=O)n(Cc4ccc(F)cc4)c(=O)n(C)c3nc2n1CCCO	1.3
O=C(CN1C(=O)c2ccccc2C1=O)Nc1ccc(I)cc1	-5.9
Oc1ccc(NCc2cccc(OCc3ccc(Cl)cc3Cl)c2)cc1	38.8*
CCN1C(=O)/C(=C/c2ccc(F)c(Br)c2)SC1=S	1.8
C=CCN1C(=O)N=C(Cc2c(F)cccc2Cl)C1=O	12.7
Cc1ccc2nc(-c3cccc(NC(=O)c4cccc5ccccc45)c3)oc2c1	0.1
O=C(O)c1cc(S(=O)(=O)N2CCOCC2)cs1	6.1
SMILES	ROC1-CUL1 inh
Cc1ncc2c(c1-c1noc(-c3ccc(N)nc3)n1)CCN(CC1CCCC1)C2	1.8
CCOc1cc(/C=C2\C(=O)NN(c3ccccc3)C2=O)ccc1OCc1c(F)cccc1Cl	-7.1
CCOC(=O)c1sc(NC(=O)C(F)(F)F)c(C#N)c1C	8.3
O=C(NCc1cccs1)c1ccc(Cn2c(SCc3ccc(F)cc3)nc3cccnc32)cc1	1.4
O=C1NC(=S)N(c2ccccc2)C(=O)/C1=C/c1ccc(Sc2ccc(Cl)cc2)s1	32.8*
COc1cc(C(c2c(C)[nH][nH]c2=O)c2c(C)[nH][nH]c2=O)ccc1OC(=O)c1ccccc1F	-18.9
CC(=O)N1CCC(C(=O)Nc2sc3c(c2C(=O)N2CCOCC2)CCCC3)CC1	5.2
O=C(O)c1cccc(N2C(=O)/C(=C/c3ccc4c(c3)OCO4)SC2=S)c1	-1.6
CC1CCCN(CC(=O)Nc2ccc(Cl)cc2Cl)C1 (configuration not stated)	5.2
O=C1Nc2c(cc([N+](=O)[O-])cc2[N+](=O)[O-])C(=O)C1(Cl)Cl	21.2
COc1ccc(-c2cc(-c3ccccc3)nc3sc(C(=O)Nc4cc(C)cc(C)c4)c(N)c23)cc1	4.9
O=C1c2ccccc2-c2nc3nsnc3nc21	86.9*
Cc1ccc(/C=C2/C(=O)NN(c3cccc(C(F)(F)F)c3)C2=O)o1	8.6
NC(=O)c1cnn2c1NC(c1cccs1)CC2C(F)(F)F (configuration not stated)	6.3
COc1cccc2cc(-c3ccccc3)oc12	4.0
COc1cc(Br)c(Br)c(C=Nc2ccc(NC(=O)c3ccccc3Br)cc2)c1O	14.6
Cc1cccc2c(C(=O)O)cc(-c3ccccc3O)nc12	29.3*
O=C1NC(=S)N(c2cccc(Br)c2)C(=O)/C1=C/c1cc(I)c(O)c(I)c1	26.9*
CCCCSc1nc2sc3c(c2c(=O)[nH]1)CCN(Cc1ccccc1)C3	8.4
CC1=NN(c2ccccc2)C(=O)C1C(c1ccccc1C(=O)O)C1C(=O)N(c2ccccc2)N=C1C (configuration not stated)	-3.3
CCOc1ccc2cc(S(=O)(=O)O)ccc2c1N	8.0
CCC1c2c(ccc3ccccc23)OC(=O)C1C(=O)Nc1ccc(C)cc1 (configuration not stated)	-6.1
Cc1ccc(Cl)cc1NC(=O)c1cc(S(=O)(=O)N2CCCCCC2)cn1C	6.1
COc1ccccc1Cn1c(CNS(=O)(=O)c2ccc(CC(C)C)cc2)nc2cccnc21	-6.3
CCCCN(CC)CCCNC(=O)Cn1ncc2c3ccccc3n(C)c2c1=O	6.6
SMILES	ROC1-CUL1 inh
O=C1c2ccccc2CSc2c(O)cccc21	-2.0
FC(F)(F)c1ccc2nc(-c3ccc(Br)cc3)cn2c1	-1.6
O=C1NN(c2ccc(I)cc2)C(=O)/C1=C\c1ccc(-c2cccc(C(=O)O)c2)o1	32.5*
C=CCNCCCCOc1ccc(Cl)cc1	1.0
Cc1ccccc1OCC(=O)NCC(=O)N/N=C/C=C/c1ccccc1	5.0
O=C1NN(c2ccc(Cl)c(Cl)c2)C(=O)/C1=C/c1cc(Br)ccc1O	73.2*
CCOc1ccc(NC(=O)CN2CCN(C3CCCCC3)C(=O)C2=O)cc1	57.8*
CC(C)CC(NC(=O)CN1CCOCCOCCN(CC(=O)NC(CC(C)C)C(=O)OC(C)(C)C)CCOCCOCC1)C(=O)OC(C)(C)C (configuration not stated)	3.2
COc1cccc(CNC(=O)C2CCCN(S(=O)(=O)c3ccc4c(ccn4C)c3)C2)c1 (configuration not stated)	3.0
Cc1cccc2c(C(=O)O)cc(-c3ccc(-c4ccccc4)cc3)nc12	-4.3
O=c1[nH]c(-c2cccc(Cl)c2Cl)nc2sc3c(c12)CCCCCC3	-11.6
O=C1CCc2cc(S(=O)(=O)NCc3ccc(F)cc3)cc3c2N1CC3	-0.7
O=C(NCc1ccc2c(c1)OCO2)c1ccc2c(c1)OCO2	11.2
COc1ccc(CCC(=O)NC2CC(=O)N(c3cccc(F)c3)C2)cc1 (configuration not stated)	-4.1
COc1cccc(/C(C)=C2/SC(=S)NC2=O)c1	-1.9
CSc1ccccc1C(=O)NCc1c(C)ncc2c1CCN(C(=O)C13CC4CC(CC(C4)C1)C3)C2	-8.9
OCC(O)[C@H]1O[C@H]2CC1Nc1ccccc1N2 (some centres not stated)	10.3
CC[n+]1c(/C=C/c2ccc3c(c2)c2ccccc2n3C)ccc2ccccc21	69.3*
Cc1cccc(OCC(=O)NCC(=O)N/N=C/c2ccc(-c3ccc(C(=O)O)cc3)o2)c1	10.9
CNCc1cccc(OCc2ccccc2Cl)c1	-3.8
C=CCN1C(=O)C(CC(=O)O)SC1=Nc1cccc([N+](=O)[O-])c1 (configuration not stated)	2.6
COC12C=CC(CC1)C1C(=O)c3c(OC(=O)OCc4ccccc4)ccc(O)c3C(=O)C12 (configuration not stated)	26.8*
Cc1c(C(=O)O)cccc1-c1ccc(CC2=NC(=O)N(c3cccc(Cl)c3)C2=O)o1	-3.2
